# Source: PubChem BioAssay (NCATS)
# Results filed as inconclusive are left out. Entries that show only a call come without a potency. The source made the active and inactive calls. The call rests on the fitted dose curve; in most records, active means well fitted curve in the direction sought with a large enough effect; inconclusive means small, poorly fitted or top-dose-only effect, or another doubt; inactive means no such curve, though single readings can be large; an effect the other way counts as inactive or inconclusive.
# Target: Chromobox protein homolog 1 (Homo sapiens) (UniProt P83916)
# Assay: qHTS Validation Assay for Inhibitors of HP1-beta Chromodomain Interactions with Methylated Histone Tails (AID 488953); further: nearly all actives have a fitted effect of over 50% in size; further: potency means the concentration at half of the fitted maximal effect
# Settings: HP1-beta chromodomain / methylated histone peptide binding assay; series mostly up to 114 µM
# How it was run: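 Measured as loss of AlphaScreen luminescence from streptavidin donor and nickel acceptor beads (10 ug/mL final) bridging HP1-beta and biotin-H3(1-18)K9me3, each 50 nM. Compounds met the preassembled complex for 30 min at RT.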
# Sequence of Chromobox protein homolog 1 (Homo sapiens) (P83916 whole entry, looked up): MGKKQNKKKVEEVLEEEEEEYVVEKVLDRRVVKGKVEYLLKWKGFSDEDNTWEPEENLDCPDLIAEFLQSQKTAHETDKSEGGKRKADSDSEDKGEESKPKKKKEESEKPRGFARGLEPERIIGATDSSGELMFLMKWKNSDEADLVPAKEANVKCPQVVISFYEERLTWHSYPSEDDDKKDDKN
row,SMILES,Potency
1,Nc1nc(SCc2ccc([N+](=O)[O-])cc2)c2ncn([C@@H]3O[C@H](CO)[C@@H](O)[C@H]3O)c2n1,inactive
2,CCCCCCCCc1ccc(-c2ccc(C(=O)O)cc2)cc1,inactive
3,CCCCCC(O)c1cccc(OCc2ccc3ccccc3n2)c1 (stereo unspecified),inactive
4,Fc1cccc(/C=N/N=C/c2cccc(F)c2)c1,inactive
5,NCCSSCCN,50.1 µM (active)
6,O=C(O)CCCC[C@@H]1CCSS1,inactive
7,NC(=O)C(=O)O,inactive
8,O=c1[nH]c2cc([N+](=O)[O-])c([N+](=O)[O-])cc2[nH]c1=O,inactive
9,NCC1OC(O[C@H]2[C@H](O)[C@@H](OC3C(O)C(N)CC(N)C3OC3OC(CO)C(O)C(O)C3N)O[C@@H]2CO)C(N)C(O)C1O (stereo partly specified),inactive
10,CN1C2CCC1CC(OC(=O)C(O)c1ccccc1)C2 (stereo unspecified),inactive
11,CNc1ncnc2c1ncn2[C@@H]1O[C@H](CO)[C@@H](O)[C@H]1O,inactive
12,CC[C@@H](C)[C@H]1O[C@]2(CC[C@H]1C)C[C@@H]1C[C@@H](CC=C(C)[C@@H](O[C@H]3C[C@H](OC)[C@@H](O[C@H]4C[C@H](OC)[C@@H](O)[C@H](C)O4)[C@H](C)O3)[C@@H](C)C=CC=C3CO[C@@H]4[C@H](O)C(C)=C[C@@H](C(=O)O1)[C@]34O)O2,inactive
13,CCN(CC)c1ncnc2c1ncn2[C@@H]1O[C@H](COP(=O)(O)OP(=O)(O)C(Br)(Br)P(=O)(O)O)[C@@H](O)[C@H]1O,inactive
14,CCCCCCCCCCCCCCCC(=O)NCC(COP(=O)([O-])OCC[N+](C)(C)C)OCC (stereo unspecified),inactive
15,O=C(O)[C@@H]1C[C@H](C(=O)O)N1,inactive
16,C=C[C@H]1CN2CC[C@@H]1C[C@@H]2[C@@H](O)c1ccnc2ccc(OC)cc12,inactive

# Target: Methanococcus maripaludis chaperonin (MmCpn) (UniProt Q6LX38)
# Assay: High-Throughput Screening for Modulators of Cytosolic Chaperonin Activity: MmCpn Primary Screen (AID 488978);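 further: 50 nM MmCpn enzyme hydrolysing 30 µM ATP at 37 °C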
# Settings: Purified MmCpn ATPase activity, ADP HTRF detection, 10 min; series mostly up to 76.9 µM
# How it was run: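 ADP formation read by HTRF Transcreener, 665/590 nm emission after 320 nm excitation. Enzyme: archaeal chaperonin at 50 nM final; substrate ATP 30 uM final; 10 min, 37C, after 5 min compound preincubation at RT.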
# Sequence of Methanococcus maripaludis chaperonin (MmCpn) (Q6LX38 1-543): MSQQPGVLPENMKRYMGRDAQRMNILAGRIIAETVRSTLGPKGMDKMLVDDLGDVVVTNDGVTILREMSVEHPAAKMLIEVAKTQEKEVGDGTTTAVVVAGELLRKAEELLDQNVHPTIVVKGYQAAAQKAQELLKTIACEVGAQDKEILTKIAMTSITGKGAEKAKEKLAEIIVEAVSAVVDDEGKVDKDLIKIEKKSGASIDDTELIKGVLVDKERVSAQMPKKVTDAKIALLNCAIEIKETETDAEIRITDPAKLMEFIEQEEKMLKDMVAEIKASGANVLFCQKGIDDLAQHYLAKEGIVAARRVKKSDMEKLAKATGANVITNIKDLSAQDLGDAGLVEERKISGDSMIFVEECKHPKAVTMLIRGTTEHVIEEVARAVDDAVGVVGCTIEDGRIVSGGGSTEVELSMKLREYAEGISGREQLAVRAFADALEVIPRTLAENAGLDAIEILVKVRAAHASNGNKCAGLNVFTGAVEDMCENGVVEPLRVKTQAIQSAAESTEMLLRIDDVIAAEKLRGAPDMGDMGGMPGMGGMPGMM
row,SMILES,outcome
1,Nc1nc(SCc2ccc([N+](=O)[O-])cc2)c2ncn([C@@H]3O[C@H](CO)[C@@H](O)[C@H]3O)c2n1,inactive
2,CC(C)NCC(O)COc1cccc2ccccc12 (stereo unspecified),inactive
3,Fc1ccc(C(OCCCc2cnc[nH]2)c2ccc(F)cc2)cc1,inactive
4,CCCCCCCCc1ccc(-c2ccc(C(=O)O)cc2)cc1,inactive
5,O=C(O)CC1CCCc2ccccc2C1O (stereo unspecified),inactive
6,CCCCCC(O)c1cccc(OCc2ccc3ccccc3n2)c1 (stereo unspecified),inactive
7,CC1OC1P(=O)(O)O (stereo unspecified),inactive
8,Fc1cccc(/C=N/N=C/c2cccc(F)c2)c1,inactive
9,C#CCN1C(C)=C(C(=O)OC)C(c2cccc([N+](=O)[O-])c2)C(C(=O)OCC)=C1C (stereo unspecified),inactive
10,NC(=O)C1=CN(C2OC(COP(=O)(O)OP(=O)(O)OC[C@H]3O[C@@H](n4cnc5c(N)ncnc54)[C@H](OP(=O)(O)O)[C@@H]3O)C(O)C2O)C=CC1 (stereo partly specified),inactive
11,Cc1nc2sccn2c(=O)c1CCN1CCC(=C(c2ccccc2)c2ccc(F)cc2)CC1,inactive
12,NCCSSCCN,inactive
13,CC(N)C(=O)OC(C)(C)Cc1ccc(Cl)cc1 (stereo unspecified),inactive
14,CCOC(=O)N1CCN(/[N+]([O-])=N/Oc2ccc([N+](=O)[O-])cc2[N+](=O)[O-])CC1,inactive
15,NO,inactive
16,NCCCCCCCCCCN,inactive
17,COc1ccccc1N1CCN(CCN(C(=O)c2ccc(I)cc2)c2ccccn2)CC1,inactive
18,O=C(O)CCCC[C@@H]1CCSS1,inactive

row,SMILES,outcome
1,N=C(N)SCCc1ccc(CCSC(=N)N)cc1,inactive
2,NCC1OC(O[C@H]2[C@H](O)[C@@H](OC3C(O)C(N)CC(N)C3OC3OC(CO)C(O)C(O)C3N)O[C@@H]2CO)C(N)C(O)C1O (stereo partly specified),inactive
3,O=C(CCCCCN1CCN(c2ccccc2-c2ccccc2)CC1)NC1CCCc2ccccc21 (stereo unspecified),inactive
4,O=P(O)(O)C(Cl)(Cl)P(=O)(O)O,inactive
5,CN1C2CCC1CC(OC(=O)C(O)c1ccccc1)C2 (stereo unspecified),inactive
6,CNc1ncnc2c1ncn2[C@@H]1O[C@H](CO)[C@@H](O)[C@H]1O,inactive
7,CC[C@@H](C)[C@H]1O[C@]2(CC[C@H]1C)C[C@@H]1C[C@@H](CC=C(C)[C@@H](O[C@H]3C[C@H](OC)[C@@H](O[C@H]4C[C@H](OC)[C@@H](O)[C@H](C)O4)[C@H](C)O3)[C@@H](C)C=CC=C3CO[C@@H]4[C@H](O)C(C)=C[C@@H](C(=O)O1)[C@]34O)O2,inactive
8,NC[C@@H]1O[C@H](C23CC4CC(CC(C4)C2)C3)Cc2c1ccc(O)c2O,inactive
9,OCC1O[C@H]([S-])[C@H](O)[C@@H](O)[C@@H]1O.[Au+] (stereo partly specified),inactive
10,CCN(CC)c1ncnc2c1ncn2[C@@H]1O[C@H](COP(=O)(O)OP(=O)(O)C(Br)(Br)P(=O)(O)O)[C@@H](O)[C@H]1O,inactive
11,CCCCCCCCCCCCCCCC(=O)NCC(COP(=O)([O-])OCC[N+](C)(C)C)OCC (stereo unspecified),inactive
12,CN1CCC[C@H]1c1cccnc1,inactive
13,Cn1ncc(S(=O)(=O)Cc2ccccc2)c(Br)c1=O,inactive
14,N#C/C(=C\c1ccc(O)c(O)c1)C(=O)NCc1ccccc1,inactive
15,N#C/C(=C\c1c[nH]c2ccccc12)C(=O)c1ccc(O)c(O)c1,inactive
16,O=C(O)[C@@H]1C[C@H](C(=O)O)N1,inactive
17,C=C[C@H]1CN2CC[C@@H]1C[C@@H]2[C@@H](O)c1ccnc2ccc(OC)cc12,inactive
